Data taken from ChEMBL document CHEMBL3988442, “University of Dundee, Small-Polar-MMV Screening Library” (2021).

target: T1, Tyrosyl-tRNA synthetase, putative (Trypanosoma cruzi (strain CL Brener)) (UniProt Q4DSP6); assay: Trypanosoma cruzi tyrosyl tRNA synthetase (TcYRS) SOP; assay type: functional; design: scale not given: direction of the effect not stated beside the values; settings: 30 µM
T1 sequence (whole entry): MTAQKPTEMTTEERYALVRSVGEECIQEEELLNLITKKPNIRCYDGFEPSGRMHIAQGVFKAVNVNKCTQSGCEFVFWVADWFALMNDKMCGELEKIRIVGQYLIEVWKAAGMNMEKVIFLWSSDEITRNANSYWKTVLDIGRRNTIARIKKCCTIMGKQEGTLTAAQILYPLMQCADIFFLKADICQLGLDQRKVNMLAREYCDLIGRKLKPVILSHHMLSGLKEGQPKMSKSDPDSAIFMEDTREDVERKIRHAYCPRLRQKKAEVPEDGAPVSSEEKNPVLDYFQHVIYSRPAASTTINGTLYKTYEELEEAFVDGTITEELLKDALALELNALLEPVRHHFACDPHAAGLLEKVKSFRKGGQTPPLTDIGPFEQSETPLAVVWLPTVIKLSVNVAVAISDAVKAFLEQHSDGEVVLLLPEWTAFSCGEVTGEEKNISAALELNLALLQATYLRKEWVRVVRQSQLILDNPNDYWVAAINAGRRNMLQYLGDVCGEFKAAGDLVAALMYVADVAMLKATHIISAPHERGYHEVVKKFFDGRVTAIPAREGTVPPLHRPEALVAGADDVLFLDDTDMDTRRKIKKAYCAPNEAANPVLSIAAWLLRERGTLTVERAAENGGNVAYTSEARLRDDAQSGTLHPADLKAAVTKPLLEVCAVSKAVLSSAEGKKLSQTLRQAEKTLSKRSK

| SMILES | Percent Effect |
| --- | --- |
| COCCNC(=O)C(C)n1cc(Br)cn1 (centres undefined) | 16.1% |
| Cn1nccc1C1CCN(Cc2csc(-c3ncccn3)n2)CC1 | 28.1% |
| Cc1ccc(NS(=O)(=O)CC2=NC(=O)n3cccc3C2=O)cc1 | -17.9% |
| COc1ccc(C)cc1S(=O)(=O)NCC(c1cccn1C)N(C)C (centres undefined) | 10% |
| CSc1ccc(CNC(c2ccccc2)c2nccn2C)cc1 (centres undefined) | 30.5% |
| CCCNC(=O)N1CCN(Cc2cc(C)no2)CC1 | 23.5% |
| CN(Cc1ccco1)Cc1ccccc1CNC(=O)c1ccncc1 | 4.88% |
| CCc1c(C)sc(NC(=O)CN2CCN(CC)CC2)c1C(=O)OC | -2.56% |
| COc1ccc(CN(Cc2cncn2C)CC2CCCO2)cc1OC (centres undefined) | 11.7% |
| O=c1ccc(-c2cccs2)nn1CN1CCN(Cc2ccccc2)CC1 | 10.3% |
| COCC1Cn2nnc(-c3cnn(C)c3)c2CN1Cc1ccc(C)s1 (centres undefined) | 6.1% |
| CC1CCCCN1c1nc2c(c(=O)[nH]1)CCN(Cc1cccnc1)C2 (centres undefined) | 14.3% |
| O=C(Nc1ccccc1)C1CN(CC2CC2)CC12CCOCC2 (centres undefined) | -10% |
| COCCN1C[C@H]2CC[C@@]3(N=C(C)N(CC4CC4)C3=O)[C@H]2C1 | 8.54% |
| CC(C)c1cc(C(=O)N2CCN(Cc3ccsc3)CC2)n[nH]1 | 18.5% |
| CCc1c(C(=O)NC2CCS(=O)(=O)C2)cnn1-c1ccc(F)cc1 (centres undefined) | 21.5% |
| CS(=O)(=O)N1CCCC12CCCN(S(=O)(=O)c1cc(F)cc(F)c1)C2 (centres undefined) | -1.24% |
| COc1ccc(C2CCCCCN2S(=O)(=O)N(C)C)cc1 (centres undefined) | 5.13% |
| CC(Cn1ccnc1)NC(=O)NCCNC(=O)C(C)C (centres undefined) | 19.5% |
| O=C(NCCCn1cncn1)NCC(c1ccco1)N1CCCCC1 (centres undefined) | 18.8% |

| SMILES | Percent Effect |
| --- | --- |
| CNC(=O)c1cc2c(nc1NCC(C)C)CCN(S(=O)(=O)C1CC1)CC2 | 8.64% |
| COCCN(C)CC(=O)N1C[C@H]2CC[C@@H]1CN(C(=O)c1ccncc1)C2 | 13.6% |
| Cc1nn(CC(C)C)c(N(C)C)c1CNCc1cc2ccccc2[nH]1 | 16.1% |
| CN(C)Cc1ccnc(C2CCCN2Cc2ccncc2)n1 (centres undefined) | 11.7% |
| O=C([C@H]1COC[C@H]2CN(Cc3ccco3)C[C@H]21)N1CCCO1 | 15% |
| Cc1cc(C)c(CNC(=O)C2CCCN(c3cnccn3)C2)c(=O)[nH]1 (centres undefined) | -12.2% |
| COCCNC(=O)C[C@@H]1COC[C@H]2CN(C(=O)c3cnccn3)C[C@@H]12 | 13.6% |
| CN(C)[C@@H]1CCN(c2ncccn2)[C@H]1Cc1ccncc1 | 3.7% |
| CC(CNCc1ccncc1)Oc1ccccn1 (centres undefined) | 7.69% |
| COc1ncccc1CN1Cc2nnn(C)c2C(COCC2CC2)C1 (centres undefined) | 14.1% |
| Cc1noc2nc(C3CCN(Cc4ccncc4)CC3)cc(C(F)F)c12 | -1.3% |
| CSc1ncccc1C(=O)N1C[C@H]2CC[C@@H]1CN(c1cnccn1)C2 | 8.64% |
| CC(C(=O)Nc1ccc(N2CCCC2)nc1)n1ccnc1 (centres undefined) | 16.1% |
| Cc1ccc(Cl)cc1C(=O)N1CCC2(CC1)c1ccccc1[C@@H](N)[C@@H]2O | 12.2% |
| Cc1nc(CN2CCN(C(=O)c3ccn(C)c(=O)c3)CC2)cs1 | 15.2% |
| CNS(=O)(=O)c1ccc(C(=O)N2CCCC2c2ccccc2)o1 (centres undefined) | 18.5% |
| CS(=O)(=O)NCC1CCCCN1C(=O)Nc1cccnc1N1CCCC1 (centres undefined) | 13% |
| Cc1cccc(N2CCN(CCNC(=O)C(C)n3cncn3)CC2)c1 (centres undefined) | 23.5% |
| CCn1nc(CC(C)C)cc1C(=O)NCCCOC | 7.69% |
